Results on 40 compounds are retold here after PubChem BioAssay (NCATS).

Records with an inconclusive call do not appear. A call without a number means that no potency is given here. Active and inactive are the calls of the source. Calls come from the whole dose curve; as a rule, active = well fitted inhibition curve with a large enough effect; inconclusive = small, poorly fitted or top-dose-only effect; inactive = no such curve, though single readings can be large or run the other way.
Potency is the fitted concentration of half-maximal effect.

Chain of RecQ-like DNA helicase BLM (Homo sapiens) (P54132 whole entry, looked up): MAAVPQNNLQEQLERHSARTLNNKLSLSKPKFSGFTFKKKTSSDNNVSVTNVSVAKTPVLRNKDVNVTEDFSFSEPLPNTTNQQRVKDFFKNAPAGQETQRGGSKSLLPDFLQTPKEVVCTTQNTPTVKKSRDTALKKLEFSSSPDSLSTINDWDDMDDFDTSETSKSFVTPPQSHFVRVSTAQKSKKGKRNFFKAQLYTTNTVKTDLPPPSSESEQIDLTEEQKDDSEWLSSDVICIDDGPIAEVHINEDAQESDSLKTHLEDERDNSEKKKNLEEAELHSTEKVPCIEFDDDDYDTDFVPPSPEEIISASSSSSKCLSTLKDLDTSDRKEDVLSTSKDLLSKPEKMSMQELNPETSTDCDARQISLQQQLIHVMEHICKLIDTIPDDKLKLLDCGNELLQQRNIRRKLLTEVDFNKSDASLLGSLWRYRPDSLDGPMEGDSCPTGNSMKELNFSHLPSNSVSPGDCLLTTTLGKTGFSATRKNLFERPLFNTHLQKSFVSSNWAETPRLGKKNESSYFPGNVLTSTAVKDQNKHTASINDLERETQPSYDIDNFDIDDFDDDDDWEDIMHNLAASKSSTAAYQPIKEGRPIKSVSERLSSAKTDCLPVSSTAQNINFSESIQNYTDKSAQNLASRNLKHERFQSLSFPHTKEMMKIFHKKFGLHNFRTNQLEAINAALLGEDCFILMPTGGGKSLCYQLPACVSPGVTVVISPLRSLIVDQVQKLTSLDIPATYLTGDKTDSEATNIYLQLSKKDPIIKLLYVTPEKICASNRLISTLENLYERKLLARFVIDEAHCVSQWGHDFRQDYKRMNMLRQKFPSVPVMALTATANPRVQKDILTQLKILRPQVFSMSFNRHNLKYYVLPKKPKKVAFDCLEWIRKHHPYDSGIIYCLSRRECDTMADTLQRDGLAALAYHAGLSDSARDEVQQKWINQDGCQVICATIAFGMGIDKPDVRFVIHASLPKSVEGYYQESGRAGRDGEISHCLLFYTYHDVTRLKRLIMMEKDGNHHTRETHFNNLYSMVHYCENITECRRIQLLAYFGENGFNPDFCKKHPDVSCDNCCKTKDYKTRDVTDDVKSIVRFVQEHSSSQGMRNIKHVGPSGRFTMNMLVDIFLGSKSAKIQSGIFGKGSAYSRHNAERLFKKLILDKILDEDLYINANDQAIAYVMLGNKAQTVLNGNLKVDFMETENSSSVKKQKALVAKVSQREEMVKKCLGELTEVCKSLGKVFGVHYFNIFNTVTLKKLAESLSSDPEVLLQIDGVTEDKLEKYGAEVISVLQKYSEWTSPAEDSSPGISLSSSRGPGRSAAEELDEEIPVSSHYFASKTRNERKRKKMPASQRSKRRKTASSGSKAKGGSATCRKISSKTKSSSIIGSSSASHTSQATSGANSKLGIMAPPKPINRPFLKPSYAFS

The experiment concerns the target RecQ-like DNA helicase BLM (Homo sapiens) (UniProt P54132). In words: qHTS Validation Assay for Inhibitors of Bloom's syndrome helicase (BLM) (AID 2364). The following applies: BLM helicase DNA unwinding, fluorescence, in vitro; series mostly up to 57.1 µM. The text has this: Survival of cells and the faithful propagation of the genome depend on elaborate mechanisms of detecting and repairing DNA damage. Treatment of advanced cancer relies on radiation therapy or chemotherapy, which kill cancer cells by causing extensive DNA damage. It is often found, that cancer cells develop resistance to therapy through enhanced activity of DNA repair functions; this has led to an increased interest in developing drugs that interfere with DNA repair, which could sensitize cancer cells to conventional therapy.
This validation qHTS assay pertains to human BLM, which is important in resolving abnormal DNA structures formed during replication or homologous recombination. Shutting down the expression of BLM leads to chromosomal instability and higher radiation sensitivity in cultured cells.
The validation assay was a fluorescence quenching based kinetic qHTS for BLM Helicase DNA unwinding. The activity was measured as ATP-dependent separation of a 20-bp DNA duplex extended by 30-nt single-stranded tails (forked duplex). The forked DNA substrate was tagged with rhodamine fluorophore (carboxytetramethyl rhodamine, TAMRA) and BHQ-2 (Black Hole Quencher 2) dark quencher. Strand separation results in an increase in the fluorescence of TAMRA (excitation 525 nm, emission 598 nm). This substrate construct operates in a red-shifted region where very few compound library members have been noted to fluoresce (PubChem AIDs 593 and 594). An additional feature of the assay is the inclusion of 2.5 ug/ml poly (dIdC), to reduce interference by compounds such as DNA intercalators, a major source of false inhibitors.
Ian Hickson, University of Oxford
Opher Gileadi, Structural Genomics Consortium, University of Oxford
Screening Center PI: Austin, C.P.
Screening Center: NIH Chemical Genomics Center [NCGC]
Three uL of reaction buffer (25 mM Tris-HCl (pH 8.0), 5 mM NaCl, 2 mM MgCl2, 1mM DTT, 0.01% Tween- 20, and 2.5 ug/ml poly(dI-dC), including enzyme (50 nM BLM), were dispensed into a 1536-well Greiner black assay plate via solenoid-valve based nanoliter dispensers. Compounds (23 nl each in columns 5-48) and control (23 nl each in column 2 as dose-response) were transferred via a Kalypsys pintool equipped with a 1536-pin array. The plates were incubated for 15 min at room temperature, and then 1 ul of substrates (200 nM DNA and 2 mM ATP, final concentrations) was added to start the reaction. The plate was transferred into a ViewLux high-throughput CCD imager where the reaction progress was measured in a discontinuous kinetic mode (two reads spaced 2 hours apart, with intermediate room temperature incubation of the covered assay plate) by using standard red-fluorescence optics (excitation filter 525 nm, emission filter 598 nm). Enzyme-free and vehicle (DMSO) controls were included for signal normalization.
For orientation: Quantitative high-throughput screening tests each substance at several concentrations.
For the compound `CCN(CC)CCOC(=O)c1cc(Cl)c(N)cc1OC`, the Potency entry was “inactive”. For `COc1ccccc1N1CCN(CCCCN2C(=O)c3ccccc3C2=O)CC1`, the Potency entry is “inactive”. Under `N=C(N)SCCc1cnc[nH]1` stands “inactive”; under `Cc1nc(N=Nc2cc(S(=O)(=O)O)c3cc([N+](=O)[O-])cc(S(=O)(=O)O)c3c2)c(COP(=O)(O)O)c(C=O)c1O`, “inactive”. The value for `COc1cc([C@@H]2c3cc4c(cc3[C@H](O)C3COC(=O)[C@@H]32)OCO4)cc(OC)c1OC` (stereo not given in full) was “inactive”; that for `NCCNS(=O)(=O)c1cccc2c(Cl)cccc12` was “inactive”.

In the case of `N=C(N)SCCN`, the Potency entry was “inactive”. On to `Nc1ccc(-c2nc3ccc(-c4nc5ccc(N)cc5[nH]4)cc3[nH]2)cc1`, for which the Potency is 22.4 µM (active). Under `CCCCCCC/C=C\CCCCCCCCC(=O)O` stands 28.2 µM (active). In the case of `COc1cc(CC(=O)O)ccc1O`, the Potency entry was “inactive”. Consider `COc1ccc2c(c1)CCC1C2CC[C@@]2(C)C1CC[C@@H]2NCCCCCCN1C(=O)C=CC1=O` (stereo not given in full), for which the Potency result is “inactive”. Consider `O=c1onc2cnc3ccccc3n12`, for which the Potency entry is “inactive”. With `CCN(c1nc(N)c(C(=O)N=C(N)N)nc1Cl)C(C)C`, the Potency result was “inactive”. Under `O=C(O)C1=CC(=C(c2ccc(O)c(C(=O)O)c2)c2ccc(O)c(C(=O)O)c2)C=CC1=O` stands 0.794 µM (active); under `CC1CNCCN1S(=O)(=O)c1cccc2cnccc12` (stereo not given), “inactive”; under `CCCCC[C@H](CC(=O)NO)C(=O)N[C@H](C(=O)N1CCC[C@H]1CO)C(C)C`, “inactive”. Regarding `O=C(O)C1CN(CCCP(=O)(O)O)CCN1` (stereo not given), the Potency entry was “inactive”. As for `COC(=O)C(N)Cc1ccc(Cl)cc1` (stereo not given), the Potency entry was “inactive”.

As for `O=C(O)C1CCCNC1` (stereo not given), the Potency entry was “inactive”. In the case of `CC(=O)O[C@H]1CC2(C)[C@@H](C[C@@H](O)[C@H]3[C@@]4(C)CC[C@@H](O)[C@@H](C)[C@@H]4CC[C@@]32C)C1=C(CCC=C(C)C)C(=O)O` (stereo not given in full), the Potency result was “inactive”. Regarding `COc1cc(C(O)CO)ccc1O` (stereo not given), the Potency entry was “inactive”. For `CNCCNS(=O)(=O)c1cccc2cnccc12`, the Potency result was “inactive”.

Regarding `COc1ccc(NC(=O)c2ccc(-c3ccc(-c4noc(C)n4)cc3C)cc2)cc1N1CCN(C)CC1`, the Potency entry was “inactive”. On to `CC(=O)[C@H]1CCC2C3CC=C4C[C@@H](OS(=O)(=O)O)CC[C@]4(C)C3CC[C@@]21C` (stereo not given in full), for which the Potency result was “inactive”. For `O=C(c1ccc2c(c1)OCCO2)N1CCCCC1`, the Potency entry was “inactive”. The value for `[Li+]` was “inactive”; that for `O=S(=O)(c1cccc2c(Cl)cccc12)N1CCCNCC1` was “inactive”.

On to `Cc1ccccc1/C=C/C1=NCCN1`, for which the Potency result is “inactive”.

In the case of `CC(=O)NNC(=O)N1Cc2ccccc2Oc2ccc(Cl)cc21`, the Potency entry is “inactive”. Take `Fc1ccc(CN(C2=NCCN2)c2c(Cl)cccc2Cl)cc1`: the Potency entry is “inactive”. As to `CN1CCN(c2nc3cc(C(F)(F)F)ccc3n3cccc23)CC1`, the Potency result is “inactive”. Consider `Nc1ccc(N2C(=O)c3ccccc3C2=O)c(Cl)c1`, for which the Potency entry is “inactive”.

In the case of `O=C(O)/C=C/c1ccc(O)c(O)c1`, the Potency entry is “inactive”. For `CSC(N)=NCCC[C@H](N)C(=O)O`, the Potency result is “inactive”.

As for `CN(C)CCC(c1ccc(Br)cc1)c1ccccn1` (stereo not given), the Potency entry is “inactive”. Take `CCCCCCCCCCC/C=C\C(C)(C)/C=C\CCCC(=O)O`: the Potency was 25.1 µM (active). Consider `COc1ccc2c(c1)c(CC(=O)O)c(C)n2Cc1ccc(Cl)cc1`, for which the Potency result was “inactive”. For the compound `COc1ccccc1N1CCN(CCCCNC(=O)c2ccc3ccccc3c2)CC1`, the Potency result is “inactive”. With `Nc1nc2ccc(Cl)cc2c2nc(-c3ccco3)nn12`, the Potency entry is “inactive”. Regarding `CNC(=O)c1cc2c(cn1)[nH]c1ccccc12`, the Potency result is “inactive”.
